CYP2C9 inhib: human CYP2C9 inhibition | P11712 | CYP2C9 Supersomes, luciferin-H conversion, luminescence | inhibition, % at 5 µM | 96,000 tested, 20% active;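 active = blocking of liver enzyme CYP2C9 beyond about 50% at 5 µM, limit read from the data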
Mac1 fbg enh: increases human CD11b/CD18 adhesion to fibrinogen; 93,000 tested, 0.07% active; P05107+P11215; K562 CD11b/CD18 adhesion to fibrinogen, ATPlite luminescence; activation, % at 10 µM;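 active = 10 µM primary screen giving 50% or more activity, confirmed by 40% or more on retest at that dose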
CYP2C19 inhib: inhibitors of human CYP2C19 | CYP2C19 Supersomes, luciferin-H EGE luminescence, 30 min | inhibition, % at 5 µM | 96,000 tested, 21% active | AID 778;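 active = CYP2C19 inhibition above a set limit at 5 µM in the primary screen, cut at about 50% in these data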;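 also: plate controls were negative control wells for no effect and 2.5 mM tranylcypromine positive control for full effect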
Target sequence (P33261 whole entry, looked up): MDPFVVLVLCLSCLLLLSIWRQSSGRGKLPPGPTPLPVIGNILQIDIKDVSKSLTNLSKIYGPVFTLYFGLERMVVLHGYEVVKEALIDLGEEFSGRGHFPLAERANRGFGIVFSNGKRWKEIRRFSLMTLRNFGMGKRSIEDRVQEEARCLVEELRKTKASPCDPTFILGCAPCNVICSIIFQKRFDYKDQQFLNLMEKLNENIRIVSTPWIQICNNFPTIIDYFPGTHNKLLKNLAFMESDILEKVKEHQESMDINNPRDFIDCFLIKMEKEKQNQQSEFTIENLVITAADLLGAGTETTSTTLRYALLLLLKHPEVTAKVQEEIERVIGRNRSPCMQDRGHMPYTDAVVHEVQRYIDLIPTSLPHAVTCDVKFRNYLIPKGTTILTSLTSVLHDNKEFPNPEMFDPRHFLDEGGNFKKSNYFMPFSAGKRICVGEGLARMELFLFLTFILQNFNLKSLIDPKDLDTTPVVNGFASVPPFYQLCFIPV
Mac1 fbg inh: CD11b/CD18-fibrinogen binding inhibition. P05107+P11215. K562 CD11b/CD18 adhesion to fibrinogen, ATPlite luminescence; Mn2+ added to activate the integrin. inhibition, % at 10 µM. 93,000 tested, 0.54% active;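 active = primary inhibition of 50% or more at 10 µM, then 40% or more on retest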
CYP2C19 act: activators of human cytochrome P450 2C19 | recombinant CYP2C19, luciferin-H EGE luminescence; stronger effect = higher value; 0 = fully inhibited enzyme, 1 = untreated enzyme | AID 1025 | activation factor at 5 µM | P33261 | 96,000 tested, under 10 active;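 active = activation factor of at least 2 at 5 µM in the primary screen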;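 also: 0 = wells with 2.5 mM tranylcypromine and 1 = vehicle-only wells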
CYP2C9 act: CYP2C9 (human) activation; 96,000 tested, 1.4% active; recombinant CYP2C9, luciferin-H conversion, luminescence; stronger effect = higher value; factor 1 = untreated enzyme, 0 = blocked; P11712; activation factor at 5 µM;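 active = activation factor of 2 or more for CYP2C9 at a 5 µM dose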;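 also: 0 = sulfaphenazole-blocked wells and 1 = vehicle-only wells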
Numbers without * were called inactive; / = not tested or not shown. Most compounds without a hit are left out; they make up all but 28% or so of the library.

SMILES	CYP2C9 inhib	Mac1 fbg enh	CYP2C19 inhib	Mac1 fbg inh	CYP2C19 act	CYP2C9 act
CC(SCc1ccccc1)C(=O)NN=C1CCN(C)CC1 (stereo unspecified)	-9	0	11	-32	0.9	1.1
COc1cccc(/C=N/n2nnc3c(cnn3-c3ccccc3)c2=O)c1	8	/	10	/	0.9	0.9
O=C(c1cc2ccccc2o1)c1cccs1	51*	2	49	-12	0.5	0.5
O=C(NCc1ccco1)c1nn(-c2ccccc2)c(=O)c2ccccc12	42	-1	7	-16	0.9	0.6
COc1cccc(C2=NOC(C(=O)NC3CCCCC3)C2)c1 (stereo unspecified)	-190	0	10	-3	0.9	2.9*
COc1ccc(-c2nc(-c3ccc(Br)o3)no2)cc1OC	41	40	-9	12	1.1	0.6
N#Cc1ccc2ccn(CC(=O)NCc3ccco3)c2c1	-4	0	13	-19	0.9	1
CC(C)NC(=O)COC(=O)c1ccc(Oc2ccccc2)cc1	23	-1	18	-17	0.8	0.8
COc1ccc2c(C)cc(=O)oc2c1C	-126	-5	30	1	0.7	2.3*
Cc1cccc(CSC2=CS(=O)(=O)c3ccccc3N2)c1	64*	/	54*	/	0.5	0.4
COc1cc(NC(=O)CN(c2cc(C)cc(C)c2)S(=O)(=O)c2c(C)noc2C)cc(OC)c1	27	2	41	-10	0.6	0.7
CC(C)NC(=O)CSc1nnc(-c2ccc(S(=O)(=O)N3CCCC3)cc2)n1CC1CCCO1 (stereo unspecified)	4	-2	0	-2	1	1
CCOc1ccccc1-c1nc(-c2cc3ccccc3nc2OC)no1	0	0	6	-4	0.9	1
O=C(NCCCN1CCOCC1)c1ccccc1NS(=O)(=O)c1cc([N+](=O)[O-])ccc1Cl	/	-1	/	-14	/	/
CN(C)S(=O)(=O)Oc1ccccc1C(=O)Nc1cccc(C(F)(F)F)c1	8	/	86*	/	0.1	0.9
CC1=C(C(=O)OCC2CCCO2)C(c2cccc(O)c2)NC(=O)N1 (stereo unspecified)	20	-4	67*	0	0.3	0.8
CC(=O)Nc1ccc(NC(=O)COC(=O)Cc2cccs2)cc1	10	-2	11	-39	0.9	0.9
CCOC(=O)N1CCN(C(=O)C2CCCN(S(=O)(=O)c3ccc(C)cc3)C2)CC1 (stereo unspecified)	-57	2	53*	20	0.5	1.6
O=C(CSCc1c(Cl)cccc1Cl)Nc1nccs1	75*	1	22	-7	0.8	0.2
CCOc1ccc(OCC)c(NC(=O)C2CCN(c3ncccn3)CC2)c1	52*	3	30	0	0.7	0.5
COc1ccccc1N(CC(=O)Nc1cccnc1)S(=O)(=O)c1ccccc1	100*	1	90*	-9	0.1	0
O=C1c2ccccc2C(=O)N1CCCC(=O)N1CCCc2ccccc21	-2	5	83*	-22	0.2	1
CCNc1oc(-c2ccc(OC)cc2)nc1S(=O)(=O)c1ccc(Br)cc1	-3	-1	10	4	0.9	1
Cc1ccccc1S(=O)(=O)Oc1ccccc1C(=O)Oc1ccccc1	50*	/	42	/	0.6	0.5
CCOC(=O)Cn1nnnc1C(CC)N(Cc1cc2ccc(C)cc2[nH]c1=O)C1CCCC1 (stereo unspecified)	36	-3	42	-7	0.6	0.6
SMILES	CYP2C9 inhib	Mac1 fbg enh	CYP2C19 inhib	Mac1 fbg inh	CYP2C19 act	CYP2C9 act
COc1cccc(/C=N/n2c(N)c(S(=O)(=O)c3cccs3)c3nc4ccccc4nc32)c1	8	-5	3	-4	1	0.9
O=C(NNC1=C(C(=O)C(F)(F)F)CCC1)c1ccccc1O	85*	-5	26	-25	0.7	0.2
CC1(C)Cc2c(C#N)c(SCCC#N)nc(N3CCOCC3)c2CS1	92*	/	51*	/	0.5	0.1
Cc1ccccc1OCCSc1nnc(-c2ccncc2)n1C	86*	-1	97*	-6	0	0.1
COc1ccc(C2N(S(=O)(=O)c3ccccc3)CCN2S(=O)(=O)c2ccc(C)cc2)cc1 (stereo unspecified)	65*	-3	86*	11	0.1	0.4
CC12CC(NC(=O)N1c1cccc(C(=O)N3CCN(c4ccccn4)CC3)c1)c1ccccc1O2 (stereo unspecified)	63*	0	44	0	0.6	0.4
Cc1nc(-c2cccnc2)sc1C(=O)Nc1cccc(C(F)(F)F)c1	-89	/	48	/	0.5	1.9
O=C(NCc1ccco1)c1ccc(Cn2c(=O)c3sccc3n(Cc3cccc(F)c3)c2=O)cc1	85*	-4	87*	10	0.1	0.1
Cc1ccc(N2CCN(CC3CC=CCC3)CC2)cc1 (stereo unspecified)	5	-3	60*	4	0.4	0.9
O=C(CSc1nc2c(c(=O)n1-c1ccc(Cl)cc1)SCC2)Nc1ccc2c(c1)OCCO2	26	0	35	-50	0.7	0.7
CCOC(=O)Cn1c(CN(Cc2ccccc2)Cc2ccccc2)nc2c1c(=O)n(C)c(=O)n2C	99*	-3	83*	-2	0.2	0
O=C(Nc1ccc2nccnc2c1)c1cnccn1	2	0	51*	16	0.5	1
COc1ccc(OC)c(N(CC(=O)Nc2cccnc2)S(=O)(=O)c2ccccc2)c1	98*	-3	98*	-51	0	0
COc1cc(S(=O)(=O)N2CCN=C2c2ccccc2)ccc1F	-10	-4	74*	17	0.3	1.1
COc1ccc(CNC(=O)CCS(=O)(=O)c2cccc3nonc23)cc1	30	-1	74*	-3	0.3	0.7
CC(C)(C)NC(=O)C(=O)NNC(=O)c1ccc(C(C)(C)C)cc1	/	-3	/	-3	/	/
Cn1c(N2CCN(C(=O)Nc3ccc(C(F)(F)F)cc3)CC2)nc2ccccc21	23	1	21	-1	0.8	0.8
Clc1ccc(CSc2nncn2-c2ccccn2)cc1	7	0	68*	-11	0.3	0.9
CCOc1ccc(OCCOc2cccc(C(F)(F)F)c2)cc1	-47	0	26	3	0.7	1.5
O=C(Cn1nnc2ccccc21)NC1CCCCC1	-1	-2	55*	-9	0.5	1
O=C(/C=C/Nc1ccccc1Br)c1ccccn1	-1	-12	23	82	0.8	1
O=C(CSc1nnc2scc(-c3ccc(Cl)cc3)n12)NCc1ccc2c(c1)OCO2	43	2	26	5	0.7	0.6
c1ccc2c(c1)CCN2CCN1CCc2ccccc21	21	4	27	-23	0.7	0.8
